Screening data: PubChem BioAssay, several laboratories
Jurkat NFkB inh = inhibitors of the PMA/ionomycin-induced NF-kB reporter in Jurkat cells. AID 435003. hit rate 0.53% among 330,000. inhibition, % at 4 µM. PMA/ionomycin-induced NF-kB luciferase reporter, luminescence; in the data active = inhibition above about 50%
Gli-Sufu antag = Gli-Sufu pathway antagonism | Sufu-KO-LIGHT fibroblasts, Gli luciferase reporter luminescence | inhibition, % at 5 µM | hit rate 0.74% among 340,000 | AID 588413;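 active = inhibition above about 55%, limit read from the data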;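 note: 0% = DMSO-treated cells and 100% = wells with medium but no cells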
Beta apoptosis = blocks beta cell apoptosis. hit rate 0.8% among 300,000. INS-1E cytokine-induced death, ATP luminescence, 48 h; percent of positive-control rescue, neutral wells zero. protection from apoptosis, % (concentration not given with the values). AID 435005;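 active = Every replicate reaches about 75%, or at least half do and their mean reaches it too, limit read from the data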;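 note: 0% = cytokine-treated negative control wells and 100% = positive control rescue; higher means more ATP so stronger rescue from cytokine killing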
Mdm2-MdmX inh = human Mdm2/MdmX binding inhibition | O15151+Q00987 | inhibition, % at 8 µM | AID 485346 | SaOS-2 split-luciferase Mdm2/MdmX complementation, luminescence | hit rate 3% among 330,000;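 active = inhibition of at least 50% at 8 µM in the primary screen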
697 NFkB inh = lowers PMA/ionomycin-induced NF-kB signal in 697 B cells | 697 B-cell NF-kB luciferase reporter, 16 h | inhibition, % at 4 µM | hit rate 0.33% among 330,000 | AID 435022; in the data active = inhibition above about 35%
697 NFkB conf = lowers PMA/ionomycin-induced NF-kB signal in 697 B cells; 697 B-cell NF-kB luciferase, 16 h; hit rate 35% among 2,000; shares compounds with 697 NFkB inh; inhibition, % at 4 µM; AID 449746; in the data active = inhibition mostly above about 28%, no sharp cut-off; inactive = mostly below about 22%
* = called active by the depositor; x = no result shown. Shown are actives, neighbours in structure and some others; about 4% of the full set was active somewhere.

SMILES	Jurkat NFkB inh	Gli-Sufu antag	Beta apoptosis	Mdm2-MdmX inh	697 NFkB inh	697 NFkB conf
CN1CCN(Cc2cc(Cl)c3cccnc3c2OC(=O)c2cccs2)CC1	0.0	-4.6	50.5	29.5	-15.0	x
Cc1cc(C)cc(NC(=O)c2nnn(Cc3cc(C)ccc3C)c2N)c1	-8.2	11.6	-2.2	0.0	37.7*	28.5*
CCOc1ccc(NC(=O)CN(C)C(=O)C(C)N2C(=O)c3ccccc3C2=O)cc1OCC (configuration not stated)	-10.6	-4.5	2.4	30.1	23.8	x
Cc1cc(Cl)ccc1N(CC(=O)NCc1ccc2c(c1)OCO2)S(C)(=O)=O	8.4	8.8	1.7	13.0	8.8	x
Cc1c(Nc2ccc(C=O)cc2)c(=O)n(-c2ccccc2)n1C	7.4	0.2	-7.5	13.8	4.9	x
C=CCn1c(SCC(=O)NCC)nc2sc3c(c2c1=O)CCC3	2.9	-14.4	x	22.2	10.3	x
COc1cc(-c2cc(-c3nnco3)c3ccccc3n2)cc(OC)c1OC	0.0	25.9	4.5	25.5	41.0*	9.1
CCn1c(SCC(=O)N2CCOCC2)nc2c([nH]c3ccccc32)c1=O	28.0	9.7	-6.0	19.0	2.2	x
O=C(Nc1cc(C(=O)N2CCCC2)ccc1N1CCCC1)c1ccccc1F	11.2	3.8	2.7	-19.2	43.8*	-5.0
Cc1ccccc1-n1c(SCc2c(C)noc2C)nnc1-c1c[nH]c2ccccc12	-9.5	21.3	-0.3	41.1	40.0*	40.9*
CSCCC(NC(=O)OC(C)(C)C)C(=O)Oc1ccc2c(=O)c(-c3ccc4c(c3)OCCO4)coc2c1 (configuration not stated)	-96.9	-122.1	6.0	-96.5	-265.4	-252.7
COCCCN=C1NN=C(c2cc(C)n(-c3ccccc3)c2C)CS1	-4.8	11.5	-3.0	12.8	19.2	x
COc1ccc(S(=O)(=O)N(C)C)cc1NC(=O)c1ccc2c(c1)NC(=O)C(C)S2 (configuration not stated)	-0.9	-6.1	1.9	7.1	18.4	x
O=C(NC(=O)N1CCN(C(c2ccccc2)c2ccccc2)CC1)c1ccccc1	-6.6	10.0	-4.8	21.1	36.4*	-13.7
Cc1cccc2cc(CN(Cc3ccco3)C(=O)c3ccncc3)c(=O)[nH]c12	-0.6	-41.5	-10.2	2.7	35.7*	-3.4
COc1cc(-c2nc3ccccn3c2NCC2CCCO2)ccc1O (configuration not stated)	-3.6	4.0	0.8	28.4	36.0*	1.8
CC(=O)c1ccc(N(CC(=O)NC2CCCC2)C(=O)CCC(=O)Nc2cc(C)on2)cc1	5.0	-4.7	-11.9	1.0	8.7	x
Cc1ccc(N(CC(=O)NCc2ccc(F)cc2)C(=O)c2csnn2)cc1C	-2.1	-2.1	3.0	0.5	-1.0	x
Cc1n(Cc2ccccc2)c2cc([N+](=O)[O-])ccc2[n+]1Cc1ccccc1	-12.1	10.0	3.9	-5.1	3.4	x
O=C1CC(c2ccccc2)CC(O)=C1C=Nc1ccccc1 (configuration not stated)	-6.4	22.7	x	15.9	2.6	x
COc1ccc(-n2c(C)cc(C(=O)Cn3nnc4ccccc4c3=O)c2C)cc1	-10.0	-50.0	1.4	-9.8	-21.7	x
CCCCOc1ccc(NC(=O)C(=O)NCCCn2ccnc2)cc1	10.4	23.2	11.7	-29.8	54.1*	57.5*
CC(=O)C1=C(O)C(CSCc2ccccc2)N(C)C1=O (configuration not stated)	x	4.8	x	x	x	x
Cc1ccc(NC(=O)C2CCC(CNc3c(N4CCC(C)CC4)c(=O)c3=O)CC2)cc1F (configuration not stated)	32.4	30.4	2.5	14.3	47.5*	32.8*
COc1cc2c(cc1OC)-c1cc(Nc3ccccc3Br)nc(=O)n1CC2	2.9	7.6	3.2	44.0	35.2*	10.1
SMILES	Jurkat NFkB inh	Gli-Sufu antag	Beta apoptosis	Mdm2-MdmX inh	697 NFkB inh	697 NFkB conf
COc1ccc(N2CC(C(=O)OCC(=O)Nc3cccc(C)c3)CC2=O)cc1 (configuration not stated)	4.3	-20.2	4.1	-14.1	3.5	x
Cc1nn(-c2cc(N3CCCCCC3)ccc2[N+](=O)[O-])c(=O)c2ccccc12	6.9	-0.9	-8.5	1.0	-7.2	x
c1ccc(-c2nnnc3ccccc23)cc1	6.4	3.8	-10.3	20.9	-2.0	x
C=C(C)[C@@H]1CCC2(C(=O)O)CC[C@]3(C)[C@H](CC[C@@H]4[C@@]5(C)CCC(=O)C(C)(C)[C@@H]5CC[C@]43C)[C@@H]12 (some centres not stated)	2.7	-11.8	-2.4	35.6	79.8*	60.5*
CC(=O)c1c(C(C)=O)c(C)n(-c2cccc([N+](=O)[O-])c2)c1C	24.3	-2.1	-0.3	3.8	36.1*	12.2
Cc1ccc2nc(N(CCCN(C)C)C(=O)c3ccc(Br)s3)sc2c1	-12.3	24.4	-3.2	22.6	17.7	x
CC[C@]1(C(=O)OC)[C@H]2C(=O)N(Cc3ccccc3)C(=O)[C@H]2[C@H]2CN=C(SCc3ccc(C(=O)OC)cc3)N21	x	3.4	x	35.9	-2.6	x
COc1ccccc1/C=C(/NC(=O)c1ccc(Cl)cc1Cl)C(=O)O	-21.0	15.5	-2.8	-46.8	-28.4	x
O=C(COC(=O)Cc1n[nH]c(=O)c2ccccc12)NNC(=O)c1ccc(Cl)cc1	18.4	0.9	1.7	5.5	2.9	x
O=C(O)c1ccc(S(=O)(=O)NC2CCCCCC2)cc1	-6.2	0.3	-0.2	-2.3	20.4	x
O=C(c1ccc(S(=O)(=O)Nc2ccccc2F)cc1)N1CCC1	-1.8	-0.1	-4.2	-3.8	-23.9	x
COc1cc2c(cc1OC)-c1cc(N3CCc4ccccc43)nc(=O)n1CC2	-10.7	0.6	2.1	23.1	35.1*	19.1
O=c1cc(-c2ccc(O)c(-c3c(O)cc(O)c4c(=O)cc(-c5ccc(O)cc5)oc34)c2)oc2cc(O)cc(O)c12	-3.6	-8.7	-2.4	18.5	39.8*	13.6
CCN(CC)C(=O)c1ccc(S(=O)(=O)Cc2ccc(C)cc2)c([N+](=O)[O-])c1	7.2	2.3	-14.7	30.0	40.0*	39.1*
CC(C)n1c(O)c(N=NC(=O)Cc2csc(N3CCOCC3)n2)c2ccccc21	-3.2	-15.5	4.4	-5.7	21.0	x
CCOC(=O)c1ccc(-c2cccc(-c3cc(=O)oc4cc(OC)cc(OC)c34)c2)cc1	x	-11.1	x	38.9	8.7	x
CCN(CC(N)=O)S(=O)(=O)c1ccc(F)cc1	-0.6	-5.2	-3.8	12.6	41.6*	-7.1
Cc1ccc(C(=O)Nc2ccccn2)cc1S(=O)(=O)N1CCOCC1	0.9	-12.5	-1.1	12.5	8.7	x
COc1ccccc1NC(=O)CSc1nccn1Cc1ccccc1	16.7	3.8	-1.7	13.7	2.1	x
CC(C)C(c1nnnn1Cc1ccccc1)N(Cc1ccco1)Cc1cccs1 (configuration not stated)	-3.0	-6.0	4.1	29.3	35.3*	28.2*
CCN(C(=O)CN1C(=O)NC2(CCc3ccccc32)C1=O)C1CCCCC1 (configuration not stated)	7.8	-2.4	-5.7	-2.8	41.7*	22.5
Cc1ccc(-c2csc(C3=C(O)CN(NC(=O)c4ccco4)C3=N)n2)cc1	-1.5	35.2	-0.4	1.7	6.1	x
O=C1NC(=O)C(c2ccc(F)cc2)N1 (configuration not stated)	-25.3	29.0	x	-53.4	-30.0	x
COc1ccc(C2=CC(=O)C[C@H](c3ccc(OC)cc3)C2)cc1	-15.9	-42.9	-8.0	-2.7	-6.7	x
